From PubChem BioAssay
Most compounds without a hit are left out; they make up all but 3.8% or so of the library.
mIDH1 inhibitor: qHTS for Inhibitors of mutant isocitrate dehydrogenase 1 (IDH1): qHTS; IDH1-R132H enzyme, NADPH consumption, diaphorase/resazurin fluorescence; 0.093% of 390,000 active; AID 602179, 2012; Potency, µM (titrated, usually from 76.6 µM), without a hit: top-dose activity change, negative = inhibition, usual class: inhibitors; Isocitrate dehydrogenase [NADP] cytoplasmic (Homo sapiens), O75874; further: on the % scale 0 is the no-effect control and ±100 the full control effect; nearly all actives have a fitted effect of over 65% in size
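IDH1-R132H (0.5 ug/mL dispensed) in pH 7.5 Tris buffer was preincubated 30 min with compound, then given a substrate mix of 0.016 mM NADPH and 2 mM alpha-KG for 80 min at room temperature; remaining NADPH was read by diaphorase/resazurin fluorescence.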
ELG1 DNA repair: qHTS screen for small molecules that inhibit ELG1-dependent DNA repair in human embryonic kidney (HEK293T) cells expressing luciferase-tagged ELG1 | HEK293T ELG1-luciferase reporter, luminescence, 16 h; DNA damage induced by 5-fluorouridine | Potency, µM (doses to about 46.1 µM), for inactives: top-dose activity change, negative = inhibition, usual class: inhibitors | 2.3% of 330,000 active; further: on the % scale 0 is the no-effect control and ±100 the full control effect; nearly all actives have a fitted effect of over 55% in size
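HEK293T cells expressing luciferase-tagged ELG1 (2,000/well) received 5-Fluorouridine plus compound or DMSO for 16 hr at 37 °C. Luciferase was read by ONE-Glo luminescence after 30 min at room temperature.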
Nrf2 ARE act: qHTS of Nrf2 Activators; AREc32 ARE-luciferase reporter (MCF7-derived line), luminescence, 24 h; Potency, µM (top dose mostly 46.1 µM), without a hit: at the top dose activation, hits mostly activators; 0.31% of 410,000 active; further: % of control where 0% means no effect; nearly all actives have a fitted effect of over 65% in size
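For detection, Steady-Glo was added and plates sat 30 min at RT; before that, AREc32_Fluc cells grown overnight in OPTI-MEM/5% FBS had been treated with 23 nL compound for 24 hr at 37 deg C.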
Nrf2 inh: Nrf2 qHTS screen for inhibitors | 2.1% of 360,000 active | A549 ARE-Fluc reporter, luciferase luminescence, 18-24 h | Potency, µM (series often up to 46 µM), without a hit: at the highest dose activity change, negative = inhibition, most hits filed as inhibitors | AID 504444, 2011; further: on the % scale 0 is the no-effect control and ±100 the full control effect; nearly all actives have a fitted effect of over 60% in size
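A549 ARE_Fluc cells, 5000/well, 5% FBS OPTI-MEM; compounds in dose-response, 18-24 h at 37 °C/5% CO2; CellTiter-Fluor viability read (Ex 405/Em 525), then BugLite luciferase luminescence = Nrf2 activity.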
A549 tox-1: Nrf2 qHTS screen for inhibitors: counterscreen for cytotoxicity | Potency, µM (series often up to 46 µM), inactives show at the top dose activity change, negative = cytotoxicity, actives largely listed as inhibitors | 0.16% of 390,000 active | A549 ARE-Fluc cells, CellTiter-Fluor viability, 18-24 h; further: on the % scale 0 is the no-effect control and ±100 the full control effect
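Cytotoxicity counterscreen: CellTiter-Fluor fluorescence was measured in A549 ARE_Fluc cells after 18-24 h of compound exposure in a concentration series. The subsequent BugLite luminescent read reports ARE-luciferase activity.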
FLuc enzyme inh: Nrf2 qHTS screen for inhibitors: Purified Fluc Biochemical Counterscreen for Hit Validation. purified firefly luciferase, luminescence inhibition. Potency, µM (doses to about 57.5 µM), for the others: at the top dose activity change, negative = inhibition, actives largely listed as inhibitors. AID 720522, 2013. shares compounds with Nrf2 inh. 4% of 1,400 active; further: on the % scale 0 is the no-effect control and ±100 the full control effect; nearly all actives have a fitted effect of over 65% in size
Target sequence (P08659 whole entry, looked up): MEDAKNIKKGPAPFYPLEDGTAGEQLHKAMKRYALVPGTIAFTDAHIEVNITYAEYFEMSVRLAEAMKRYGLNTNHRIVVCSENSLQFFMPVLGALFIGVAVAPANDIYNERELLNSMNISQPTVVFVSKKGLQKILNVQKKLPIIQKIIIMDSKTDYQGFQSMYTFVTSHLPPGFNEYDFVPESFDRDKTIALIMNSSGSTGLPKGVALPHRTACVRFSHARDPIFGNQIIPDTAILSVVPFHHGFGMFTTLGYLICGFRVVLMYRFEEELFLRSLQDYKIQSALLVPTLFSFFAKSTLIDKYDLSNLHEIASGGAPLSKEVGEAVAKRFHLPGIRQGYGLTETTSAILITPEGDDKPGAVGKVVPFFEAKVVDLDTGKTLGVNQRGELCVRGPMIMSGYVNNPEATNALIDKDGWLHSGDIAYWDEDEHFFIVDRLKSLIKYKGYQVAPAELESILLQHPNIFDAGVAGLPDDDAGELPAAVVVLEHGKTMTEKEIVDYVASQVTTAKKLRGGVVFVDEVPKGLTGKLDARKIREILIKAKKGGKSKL
A549 tox-2: Nrf2 qHTS screen for inhibitors: A549 ARE-Fluc Cytotoxicity Counterscreen for Hit Validation. 2% of 1,400 active. AID 720523, 2013. Potency, µM (doses to about 46.1 µM), inactives show top-dose activity change, negative = cytotoxicity, hits mostly inhibitors. shares compounds with Nrf2 inh. A549 ARE-Fluc cells, cytotoxicity counterscreen;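 further: cells exposed to compounds for 18 to 24 hours; on the % scale 0 is the no-effect control and ±100 the full control effect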
ARE-Fluc inh: Nrf2 qHTS screen for inhibitors: Nrf2 A549 ARE-Fluc Confirmation Assay for Hit Validation | A549 ARE-firefly luciferase reporter, luminescence | shares compounds with Nrf2 inh | Potency, µM (series often up to 46.1 µM), for the others: top-dose activity change, negative = inhibition, actives largely listed as inhibitors | 74% of 1,400 active; further: on the % scale 0 is the no-effect control and ±100 the full control effect; nearly all actives have a fitted effect of over 65% in size
An asterisk follows results filed as active; ? = inconclusive; . = no result shown; [ ] = another dose, or the depositor's remark. The call rests on the fitted dose curve; in most records, active means well fitted curve in the direction sought with a large enough effect; inconclusive means small, poorly fitted or top-dose-only effect, or another doubt; inactive means no such curve, though single readings can be large; an effect the other way counts as inactive or inconclusive. Potency means the concentration at half of the fitted maximal effect.

SMILES | mIDH1 inhibitor | ELG1 DNA repair | Nrf2 ARE act | Nrf2 inh | A549 tox-1 | FLuc enzyme inh | A549 tox-2 | ARE-Fluc inh
Cc1ccc(NC(=O)COc2ccc(N(C)C(=O)C(C)(C)C)cc2)cc1S(=O)(=O)N1CCCCC1 | -5% | 8.2µM* | 0% | 3.7µM* | ? | -15% | ? | 5.2µM*
CCOC(=O)OCC(=O)C1(O)CCC2C3CCC4=CC(=O)CCC4(C)C3C(O)CC21C (stereo not drawn) | 2% | . | 4% | 0.21µM* | -6% | 1% | 4% | .
COc1ccc(C(=O)NC(=S)NNC(=O)c2cnccn2)cc1 | -5% | ? | 0% | ? | ? | ? | -27% | 5.8µM*
CC12CCC(=O)C=C1CCC1C3CC(O)C(O)(C(=O)CO)C3(C)CC(O)C12F (stereo not drawn) | -11% | . | 2% | 0.1µM* | -1% | 4% | -9% | 0.052µM*
O=C1CCCN1c1ccc(S(=O)(=O)NCc2ccc(F)cc2)cc1 | 0% | 6% | 0% | ? | -1% | . | . | .
CCN(CC)S(=O)(=O)c1ccc2oc(SCC3CN=C(c4ccc(OC)cc4)S3)nc2c1 (stereo not drawn) | 3% | ? | 0% | 6.5µM* | -27% | -26% | -12% | ?
Cc1ccc(CCNC(=O)CCCn2c(=O)c3ccccc3n(CC(=O)Nc3cc(Cl)ccc3C)c2=O)cc1 | 8% | . | 0% | 5% | -6% | . | . | .
N#Cc1nc(-c2ccco2)oc1N1CCN(c2cccc(Cl)c2)CC1 | -2% | -12% | 0% | 1.8µM* | 0% | -23% | ? | 10µM*
CCN1/C(=C/c2sc(-c3ccccc3C)c[n+]2C)Sc2ccccc21 | 7% | ? | 9% | 0.37µM* | ? | -1% | ? | 1.8µM*
CC(C)N(Cc1ccccc1)S(=O)(=O)c1ccc2c(c1)NC(=O)CO2 | 0% | 17% | 0% | -15% | -8% | . | . | .
Cc1ncc(CO)c2c1Oc1nc(-c3ccccc3)nc(SCC(=O)Nc3cccc(C(F)(F)F)c3)c1C2 | -14% | . | 10% | ? | 17% | . | . | .
CCc1nc(N2CCN(C(=O)CCCl)CC2)c2c3c(sc2n1)CCCC3 | -28% | . | 2% | . | . | . | . | .
C[C@H]1O[C@@H](O[C@H]2[C@@H](O)C[C@H](O[C@H]3[C@@H](O)C[C@H](O[C@H]4CC[C@@]5(C)[C@H](CC[C@@H]6[C@@H]5C[C@@H](O)[C@]5(C)[C@@H](C7=CC(=O)OC7)CC[C@]65O)C4)O[C@@H]3C)O[C@@H]2C)C[C@H](O)[C@@H]1O | -8% | 0.16µM* | -3% | 0.13µM* | ? | 2% | ? | 0.058µM*
Nc1nc(-c2ccco2)nn1C(=O)c1ccc(Cl)cc1 | 7% | -1% | -1% | 7.3µM* | -7% | 1% | 0% | 4.1µM*
O=C(CC1N=C2c3ccccc3N=C(SCC(=O)Nc3cccc(Cl)c3)N2C1=O)NCc1cccs1 (stereo not drawn) | 15% | . | -1% | -25% | -15% | . | . | .
CCN(CC(=O)Nc1c(F)cccc1F)C(=O)c1cc(S(=O)(=O)N(CC)CC)ccc1N1CCCCC1 | 0% | -10% | -1% | 8.2µM* | 3% | 0% | 6% | 10µM*
CN(CC(=O)Nc1cccc(F)c1)CC(=O)Nc1cc(S(=O)(=O)N2CCOCC2)ccc1Cl | -3% | ? | 3% | ? | -4% | . | . | .
COc1cc2c(oc(=O)c3cc(C)cc(OC)c32)c2c(C3OC(C)C(O)C(C)(O)C3O)ccc(O)c12 (stereo not drawn) | -25% | . | -2% | 1.3µM* | 5.8µM* | -13% | ? | 1.8µM*
COc1ccc(CCN(C)Cc2c(O)ccc3ccccc23)cc1OC | -3% | -19% | 8% | ? | -1% | . | . | .
CCOC(=O)C1CCC(CN(Cc2ccc(OC)cc2)S(=O)(=O)c2ccc(F)c(C(=O)Nc3cc(Cl)ccc3OC)c2)CC1 (stereo not drawn) | 10% | . | 0% | . | 3% | . | . | .
Nc1ncc(Br)cc1S(=O)(=O)NCCC(=O)N1CCN(c2ccccc2)CC1 | 11% | -5% | -1% | -2% | 5% | . | . | .
CC(=O)c1c(C)n(CC(=O)NCc2ccc3c(c2)OCO3)c2ccccc12 | -1% | ? | 1% | 5.8µM* | -5% | 1% | 11% | ?
Cc1nc(N)nc(N)c1-c1ccc(Cl)c(Cl)c1 | 6% | . | 4% | ? | -6% | 2% | -12% | 1.2µM*
CC1CCC(C(C)C)C(OC(=O)Cn2c(-c3ccccc3)[n+](C)c3ccccc32)C1 (stereo not drawn) | 8% | 6.5µM* | 2% | 3.7µM* | ? | 0% | ? | 2.1µM*
CC1=Nc2cc(C(=O)NCCc3ccc(Cl)cc3)ccc2Sc2ccc(C)cc21 | -16% | . | -1% | 5.2µM* | ? | -9% | -26% | 21µM*
SMILES | mIDH1 inhibitor | ELG1 DNA repair | Nrf2 ARE act | Nrf2 inh | A549 tox-1 | FLuc enzyme inh | A549 tox-2 | ARE-Fluc inh
COc1ccccc1N=c1oc2cc(O)ccc2cc1C(=O)NCC1CCCO1 (stereo not drawn) | 9% | 6.5µM* | 2% | ? | . | -16% | 0% | 13µM*
COc1ccc(NC(C)C(=O)Nc2cccc(S(=O)(=O)N3CCOCC3)c2)cc1OC (stereo not drawn) | 0% | -27% | 0% | 6.5µM* | ? | -8% | -13% | 6.5µM*
Cc1oc(-c2ccc(C(=O)Nc3cccc(C(F)(F)F)c3)cc2)nc1CSc1ccccc1 | 19% | . | -1% | 5.8µM* | ? | -1% | -26% | 1.8µM*
CCn1c(C(=O)NCc2ccccc2OC)cc2sccc21 | -15% | . | 0% | 17% | 21% | . | . | .
C/C=C/C(=O)[C@@H](C)[C@@H](/C=C/C[Si](C)(C)C)C(C)C | . | . | . | 10% | 0% | . | . | .
COc1ccc(CC(=O)Nc2cccc(SC)c2)cc1OC | -3% | 5.2µM* | 0% | 2.9µM* | -25% | -1% | -3% | 8.2µM*
Cc1ccc(C(=O)O)cc1NC(=O)CCc1c(C)noc1C | 1% | . | 3% | . | . | . | . | .
